Bioassay records (PubChem)
Jurkat autofluor: counter-screen for VLA-4 integrin: compound autofluorescence in Jurkat cells | fluorescence ratio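 (tested at 10 µM compound in the well)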 | 24,000 tested, 0.61% active | flow cytometry; stronger effect = higher value; 1 = vehicle-only cell background | AID 576;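 active = fluorescence ratio above 2.44, which is 1 plus 3 SD of all ratios; inconclusive = signal too bright to measure linearly, ratio around 10 or more; inactive = fluorescence ratio below 2.44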;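 note: green fluorescence of cells measured with 488 nm excitation and 530 nm emission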
VLA-4 antagonist: blocks LDV-FITC ligand binding to Mn2+-activated human VLA-4 integrin; Jurkat cells, LDV-FITC binding with Mn2+, flow cytometry; 100% = Mn2+-driven binding gain fully reversed; P13612; AID 529; inhibition, % at 10 µM (by protocol); 24,000 tested, 0.2% active;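 active = inhibition above 50%; inconclusive = compound itself fluorescent, judged against control cell fluorescence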
Target sequence (P13612 whole entry, looked up): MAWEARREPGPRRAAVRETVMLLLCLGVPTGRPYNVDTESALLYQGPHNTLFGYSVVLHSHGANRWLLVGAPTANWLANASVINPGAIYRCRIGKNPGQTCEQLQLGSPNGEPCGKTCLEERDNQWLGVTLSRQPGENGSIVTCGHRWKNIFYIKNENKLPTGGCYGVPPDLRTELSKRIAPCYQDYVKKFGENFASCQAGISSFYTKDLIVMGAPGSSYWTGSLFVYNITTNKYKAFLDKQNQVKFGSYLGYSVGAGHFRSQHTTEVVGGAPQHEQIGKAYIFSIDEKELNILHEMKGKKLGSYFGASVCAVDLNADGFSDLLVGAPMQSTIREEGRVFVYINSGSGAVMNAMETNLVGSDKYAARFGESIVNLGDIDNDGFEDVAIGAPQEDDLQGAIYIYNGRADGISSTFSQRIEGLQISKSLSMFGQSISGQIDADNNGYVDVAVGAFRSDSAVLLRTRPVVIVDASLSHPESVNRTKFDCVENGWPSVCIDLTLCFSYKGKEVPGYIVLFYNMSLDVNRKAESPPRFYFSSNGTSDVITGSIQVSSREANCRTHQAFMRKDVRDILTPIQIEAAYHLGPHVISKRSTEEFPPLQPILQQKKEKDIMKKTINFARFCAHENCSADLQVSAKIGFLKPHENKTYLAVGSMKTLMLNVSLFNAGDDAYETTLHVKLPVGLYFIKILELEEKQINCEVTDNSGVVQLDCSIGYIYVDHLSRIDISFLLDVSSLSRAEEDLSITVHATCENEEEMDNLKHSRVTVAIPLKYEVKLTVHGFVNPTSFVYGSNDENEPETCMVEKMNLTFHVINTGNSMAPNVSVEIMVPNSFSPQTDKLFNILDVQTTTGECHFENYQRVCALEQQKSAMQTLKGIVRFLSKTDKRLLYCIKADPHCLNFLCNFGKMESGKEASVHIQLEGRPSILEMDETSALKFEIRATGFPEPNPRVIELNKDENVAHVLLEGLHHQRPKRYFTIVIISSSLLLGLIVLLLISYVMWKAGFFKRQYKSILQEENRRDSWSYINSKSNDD
Proteasome disasm: blocks ATP-dependent breakdown of the yeast 26S proteasome. anti-FLAG beads, GFP-proteasome disassembly, flow cytometry. inhibition of disassembly, % (concentration not given with the values). 24,000 tested, 0.2% active;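 active = inhibition of disassembly above about 33%, limit read from the data; inconclusive = likely self-fluorescent, control bead median signal at least 40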;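 note: higher percent means more bead fluorescence retained so stronger block of disassembly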
VLA-4 allo ag: allosterically activates the human VLA-4 integrin; P13612; Jurkat cells, LDV-FITC binding, flow cytometry; activation, % at 10 µM (by protocol); 24,000 tested, under 10 active; AID 528;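 active = fluorescent ligand binding to cells raised by more than 40% of the manganese-induced maximum; inconclusive = compound's own fluorescence above 85% of the ligand control signal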
Prostate diff: promotes differentiation of LNCaP prostate cells; flow cytometry side scatter, 4 d; side scatter shift, % at 10 µM; 24,000 tested, 0.56% active; AID 795;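 active = side scatter shift above 30%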;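 note: androgen-responsive LNCaP prostate cancer cells in charcoal-stripped serum medium; higher shift means more granular cells and more differentiation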
Hits are given with their value; - = inactive; ? = inconclusive; . = no result given. Only some compounds are listed: those with a hit (about 1.4% of all), similar ones and a draw of the others.

SMILES	Jurkat autofluor	VLA-4 antagonist	Proteasome disasm	VLA-4 allo ag	Prostate diff
CCCN(CCC)CCNC(=O)C1CCN(Cc2nc(-c3ccc(Cl)cc3)oc2C)CC1	-	-	-	-	87.0
Cc1oc(-c2ccc(Cl)cc2)nc1CN1CCC(C(=O)NCc2cccnc2)CC1	-	-	-	-	-
COc1ccc(CN(Cc2cc3cc4c(cc3[nH]c2=O)OCO4)C(=O)NC2CCCCC2)cc1	-	-	-	-	-
CCC(=O)N1CCNC(=O)C1CC(=O)Nc1ccc(C)c(Cl)c1 (stereo not drawn)	-	52.0	-	-	-
CCOC(=O)c1cc2c(=O)n3ccccc3nc2n(Cc2ccco2)c1=NC(=O)c1cccnc1	4.34	?	-	?	-
Cc1ccc(S(=O)(=O)Nc2cc(C(=O)NCCN3CCCC3)ccc2N2CCCCC2)cc1	-	-	105.2	-	-
CCCOc1ccc(/C=c2\sc3nc(-c4ccco4)nn3c2=O)cc1OCC	-	?	124.8	?	-
O=C(c1ccco1)N1CCN(c2nc3ccccc3n3nnnc23)CC1	9.45	?	-	?	-
Cc1oc(-c2ccc(Cl)cc2)nc1CN1CCCC(C(=O)N2CCc3ccccc32)C1 (stereo not drawn)	-	59.0	-	-	-
Cc1oc(-c2ccc(Cl)cc2)nc1CS(=O)CC(=O)NCCN1CCCC1 (stereo not drawn)	-	-	154.5	-	-
CCN1CCN(c2cc(C)c3cc(NC(=O)Cc4ccc(OC)c(OC)c4)ccc3n2)CC1	-	-	-	-	-
N#CCc1ccc(NS(=O)(=O)c2ccc(N3CCCC3=O)cc2)cc1	-	-	-	-	-
Cc1cccn2c(=O)c3cc(C(=O)NCc4ccccc4)c(=N)n(CCCN4CCOCC4)c3nc12	-	?	-	?	58.0
O=C(c1cc(S(=O)(=O)N2CCOCC2)ccc1F)N1CCCc2ccccc21	-	-	-	-	-
COc1ccc(CCNC(=O)CC2Nc3ccccc3NC2=O)cc1OC (stereo not drawn)	-	?	-	?	-
CCOC(=O)c1cc2c(=O)n3ccccc3nc2n(CCCOC)c1=NC(=O)c1cccnc1	-	-	-	-	.
O=C(COC(=O)C1CC1)c1c[nH]c2ccccc12	-	-	-	-	-
N#CC1=C(N)OC2=C(CCC/C2=C/c2ccoc2)C1c1ccoc1 (stereo not drawn)	2.47	-	-	-	-
c1ccc2c(c1)ccc1nnc(-c3ccc4c(c3)OCO4)n12	-	-	-	-	-
O=C(CN1CCN(Cc2ccc3c(c2)OCO3)CC1)N1CCc2[nH]c3ccc(F)cc3c2C1	-	-	-	-	50.0
CCOC(=O)C1=C(C)OC(N)=C(C#N)C1c1ccoc1 (stereo not drawn)	-	-	-	-	-
N#Cc1c(C(F)(F)F)cc(-c2ccccc2)nc1SCc1nc(N)nc(N2CCOCC2)n1	8.65	?	-	?	-
Cc1ccc2c(C)nc(Nc3nc(CSc4nnnn4-c4ccccc4)cc(=O)[nH]3)nc2c1	-	-	-	-	-
CCOc1ccccc1NC(=O)CC1Nc2cc(C)c(C)cc2NC1=O (stereo not drawn)	4.89	?	-	?	-
COc1ccc(OC)c(C2=NOC(C(=O)Nc3cccc(C(C)=O)c3)C2)c1 (stereo not drawn)	-	-	-	-	-
SMILES	Jurkat autofluor	VLA-4 antagonist	Proteasome disasm	VLA-4 allo ag	Prostate diff
N#CC1=C(N)SC(N)=C(C#N)C1CCc1ccccc1	2.87	?	-	?	-
CC1Cc2ccccc2N1C(=O)C1CCCN(S(=O)(=O)c2cccc3cccnc23)C1 (stereo not drawn)	3.6	?	-	?	-
CCCn1c(=NC(C)=O)c(C#N)cc2c(=O)n3cccc(C)c3nc21	-	-	66.9	-	-
CCOC(=O)N1CCN(C(=O)C2CCCN(Cc3nc(-c4ccc(Cl)cc4)oc3C)C2)CC1 (stereo not drawn)	-	-	-	-	-
c1ccc(CC2CCN(c3nc4ccccc4n4nnnc34)CC2)cc1	-	-	-	-	-
CCN1CCN(CCNC(=O)C2CCCN(Cc3nc(-c4cccc(Cl)c4)oc3C)C2)CC1 (stereo not drawn)	-	?	-	?	44.0
O=C(Nc1ccc2c(c1)OCO2)C(c1ccc(Cl)cc1)N1CCC2(CC1)OCCO2 (stereo not drawn)	-	-	-	-	-
CC(C)c1ccc(NC(=O)C(c2ccc3c(c2)OCO3)N2CCC3(CC2)OCCO3)cc1 (stereo not drawn)	-	54.0	-	-	-
COc1ccc2c(C(=O)CN(C)C3CCCCC3)c[nH]c2c1	6.7	?	-	?	-
Cc1ccc(NC(=O)CC2Nc3ccccc3NC2=O)cc1Cl (stereo not drawn)	6.72	?	-	?	-
CCOC(=O)c1cc2c(=O)n3cccc(C)c3nc2n(Cc2ccco2)c1=NC(=O)c1cccnc1	5.54	?	-	?	-
N#CC1=C(SCC(=O)c2cc3ccccc3oc2=O)NC(=O)C(C#N)C12CCCC2 (stereo not drawn)	-	68.0	-	-	-
Cc1cc(/C=c2/sc3nc4ccccc4n3c2=O)c(C)n1-c1ccccn1	3.67	?	-	?	-
Cc1nn(Cc2ccc(F)cc2)c(C)c1NC(=O)c1cc(-c2ccc3c(c2)OCO3)on1	-	-	-	-	30.0
Cc1ccc(S(=O)(=O)Nc2cc(C(=O)NCCN(C)C)ccc2N2CCCCC2)cc1	-	-	-	-	-
O=C(Nc1ccc(F)cc1)C1CCCN(S(=O)(=O)c2cccc3cccnc23)C1 (stereo not drawn)	-	-	-	-	-
Cc1noc(C)c1CSc1nnc2scc(-c3ccc(Cl)cc3)n12	-	-	-	-	-
CCOC(=O)N1CCC(NC(=O)C2CCCN(Cc3nc(-c4cccc(Cl)c4)oc3C)C2)CC1 (stereo not drawn)	-	?	-	?	-
C=CCn1c(=O)c2ccccc2n2c(SCC(=O)Nc3cc(C)on3)nnc12	-	-	-	-	-
CN(C)c1ccc(NC(=O)Cn2c(=O)n(Cc3ccccc3)c(=O)c3ccccc32)cc1	-	-	-	-	-
COC(=O)c1ccccc1S(=O)(=O)N(Cc1cc2cc3c(cc2[nH]c1=O)OCO3)C1CCCCC1	-	-	-	-	41.0
